Drawing on PubChem BioAssay, this text covers composite z-score and z-score for 13 compounds.

For test [1], the system named is Plasmodium falciparum Sir2 (PF13_0152, Sir2A). In words: pfSir2 binders on small-molecule microarrays, primary screen, biochemical, small-molecule microarray, 635 nm fluorescence (AID 1098).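 Note: score merges spot fluorescence intensity with its signal-to-noise ratio.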 The following applies: small-molecule microarray binding, fluorescence 635 nm; higher = more signal.
Test [2] in a line: small-molecule microarray binders of probe aDKK1, primary screen, biochemical, biotinylated probe, 635/667 nm fluorescence (AID 1099).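 Note: score merges 667nm spot fluorescence with signal to noise across triplicate slides; reference of the scale not given here.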 The following applies: higher = more signal.
The nature of test [3]: small-molecule microarray binders of probe aCHRDL2, primary screen, biochemical, biotinylated probe, 635/667 nm fluorescence (AID 1100). The following applies: higher = more signal.
The nature of test [4]: splicing luciferase reporter signal modulators, primary screen, spliceosome inhibition project, cell-based, HEK293, splice +/- reporter (AID 1101).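 Note: HEK293 cells carrying a splicing-competent luciferase reporter gene; test concentration not given here.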 The following applies: luminescence, 24 h, higher = more signal, called active from +8 up or from −8 down. On the technique in general: In a reporter assay the amount or activity of a reporter protein is the signal.
For test [5], the target named is Fibroblast growth factor 10 (Homo sapiens) (UniProt O15520). Briefly: FGF10 binders on small-molecule microarrays, primary screen, biochemical, small-molecule microarray, 635 nm fluorescence (AID 1102). The following applies: FGF10 binding, fluorescence 635 nm, higher = more signal.
Fibroblast growth factor 10 (Homo sapiens), sequence (O15520 whole entry, looked up): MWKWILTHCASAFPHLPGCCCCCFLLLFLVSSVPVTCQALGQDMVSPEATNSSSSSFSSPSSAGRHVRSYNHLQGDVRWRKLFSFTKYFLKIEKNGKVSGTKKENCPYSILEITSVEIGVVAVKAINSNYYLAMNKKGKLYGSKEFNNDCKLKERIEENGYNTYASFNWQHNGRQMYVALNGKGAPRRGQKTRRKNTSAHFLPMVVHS
In test [6] the test system is glycogen synthase kinase-3 (GSK3A per assay name; protocol says GSK3B). Briefly: GSK3 binders on small-molecule microarrays, primary screen, biochemical, small-molecule microarray, 635 nm fluorescence, GSK3A (AID 1103). Note: the record names both GSK3A and GSK3B. The following applies: small-molecule microarray binding, fluorescence 635 nm; higher = more signal.
Test [7] has as its target Epidermal growth factor receptor (Homo sapiens) (UniProt P00533). Briefly: EGFR binders on small-molecule microarrays, primary screen, biochemical, small-molecule microarray, 635 nm fluorescence (AID 1104).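 Note: score merges 667 nm emission intensity with spot signal to noise over triplicate slides.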 The following applies: EGFR binding, higher = more signal.
Test [8] addresses Follistatin-related protein 3 (Homo sapiens) (UniProt O95633). Briefly: FSTL3 binders on small-molecule microarrays, primary screen, biochemical, small-molecule microarray, 635 nm fluorescence (AID 1105).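 Note: score merges emission near 667 nm and signal to noise per printed spot across three slides.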 The following applies: FSTL3 binding, higher = more signal.
The target in test [9] is Dickkopf-related protein 1 (Homo sapiens) (UniProt O94907). Briefly: DKK1 binders on small-molecule microarrays, primary screen, biochemical, small-molecule microarray, 635 nm fluorescence scan (AID 1106).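 Note: score merges emission near 667 nm with signal to noise over three replicate slides.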 The following applies: DKK1 binding, higher = more signal.
Dickkopf-related protein 1 (Homo sapiens), sequence (O94907 whole entry, looked up): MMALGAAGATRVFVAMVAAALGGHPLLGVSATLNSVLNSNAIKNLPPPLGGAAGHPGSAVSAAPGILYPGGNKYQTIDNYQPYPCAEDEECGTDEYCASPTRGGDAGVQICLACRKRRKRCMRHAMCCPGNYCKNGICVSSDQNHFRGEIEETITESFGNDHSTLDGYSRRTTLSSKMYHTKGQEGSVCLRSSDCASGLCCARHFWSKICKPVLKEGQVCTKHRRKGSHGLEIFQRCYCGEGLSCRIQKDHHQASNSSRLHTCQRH
Test [10] deals with Inhibin beta A chain (activin A). Briefly: INHBA (activin A) binders on microarrays, primary screen, biochemical, small-molecule microarray, 635 nm fluorescence scan (AID 1107).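 Note: mouse activin A protein probed at 4.33 µg/mL on printed slides; score merges bound-protein fluorescence near 667 nm with spot signal-to-noise.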 The following applies: small-molecule microarray binding, higher = more signal.

Activity calls are given as the source filed them.

Follistatin-related protein 3 (Homo sapiens), sequence (O95633 whole entry, looked up): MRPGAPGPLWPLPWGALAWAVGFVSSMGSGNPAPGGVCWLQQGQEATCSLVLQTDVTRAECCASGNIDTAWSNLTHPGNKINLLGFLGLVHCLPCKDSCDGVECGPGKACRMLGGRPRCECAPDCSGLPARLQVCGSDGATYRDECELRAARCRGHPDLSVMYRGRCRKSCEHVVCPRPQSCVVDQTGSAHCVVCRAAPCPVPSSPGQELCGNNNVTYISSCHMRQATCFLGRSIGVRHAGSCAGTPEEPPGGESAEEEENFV
Epidermal growth factor receptor (Homo sapiens), sequence (P00533 whole entry, looked up): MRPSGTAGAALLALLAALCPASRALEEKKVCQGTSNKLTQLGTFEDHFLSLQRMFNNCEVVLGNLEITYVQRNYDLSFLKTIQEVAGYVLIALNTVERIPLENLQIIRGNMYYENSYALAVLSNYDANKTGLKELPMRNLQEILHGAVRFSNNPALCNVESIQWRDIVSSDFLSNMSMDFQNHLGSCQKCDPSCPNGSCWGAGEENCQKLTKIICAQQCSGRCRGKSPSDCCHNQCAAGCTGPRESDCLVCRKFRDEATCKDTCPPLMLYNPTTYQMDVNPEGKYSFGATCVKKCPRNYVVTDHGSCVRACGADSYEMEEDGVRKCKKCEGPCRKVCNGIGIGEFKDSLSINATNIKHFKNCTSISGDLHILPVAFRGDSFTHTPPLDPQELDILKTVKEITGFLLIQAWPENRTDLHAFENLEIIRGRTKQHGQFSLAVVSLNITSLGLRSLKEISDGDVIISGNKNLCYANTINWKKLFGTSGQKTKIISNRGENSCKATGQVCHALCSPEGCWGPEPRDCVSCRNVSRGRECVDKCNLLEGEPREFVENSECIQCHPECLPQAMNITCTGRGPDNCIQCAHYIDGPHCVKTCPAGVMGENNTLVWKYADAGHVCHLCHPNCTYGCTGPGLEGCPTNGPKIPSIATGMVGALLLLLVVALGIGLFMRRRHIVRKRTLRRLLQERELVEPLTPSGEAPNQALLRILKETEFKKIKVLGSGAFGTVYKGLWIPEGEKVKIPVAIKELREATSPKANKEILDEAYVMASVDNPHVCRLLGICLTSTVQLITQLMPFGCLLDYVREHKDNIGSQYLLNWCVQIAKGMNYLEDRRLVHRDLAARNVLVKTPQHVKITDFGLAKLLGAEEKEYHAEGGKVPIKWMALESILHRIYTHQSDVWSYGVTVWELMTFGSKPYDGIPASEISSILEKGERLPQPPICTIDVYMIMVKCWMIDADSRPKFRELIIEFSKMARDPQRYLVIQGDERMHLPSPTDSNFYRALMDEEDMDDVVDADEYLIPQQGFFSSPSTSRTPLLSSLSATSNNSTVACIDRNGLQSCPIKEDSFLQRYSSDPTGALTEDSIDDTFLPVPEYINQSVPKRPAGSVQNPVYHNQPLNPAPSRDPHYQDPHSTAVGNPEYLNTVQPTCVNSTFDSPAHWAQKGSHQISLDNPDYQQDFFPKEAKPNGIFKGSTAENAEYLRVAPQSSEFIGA

`COCCOC(=O)N1C(=O)[C@@]2(c3cc(C#CCCO)ccc31)[C@H](c1ccc(O)cc1)N1[C@H](c3ccccc3)[C@H](c3ccccc3)OC(=O)[C@H]1[C@@H]2C(=O)N1CCCCCCC1`: the composite z-score in test [1] stood at 1.4; in test [2], 1.51; in [3] it was 0.885; in test [5] it was 1.13; in test [6], 1.26; in test [7], 0.483. Further, the composite z-score in [8] was found to be 1.39; in test [9], 0.771; in test [10], 1.59. The z-score in [4] is 0.242 (inactive).
Regarding `Cc1ccc(S[C@]2(C(=O)NCCCN(C)C)CC(=O)N(Cc3ccccc3)[C@@H]2c2ccc(CO)cc2)cc1`, the composite z-score in [1] was -1.43; in test [2], 0.938; in [3] it was 1.15; in test [5], -1.01; in test [6], -0.726; in test [7], -1.03. The figures for the composite z-score in test [8], in [9] and in [10] were -1.26, -0.909 and 0.591, respectively. The z-score in [4] was -0.522 (inactive).
As to `COCCn1c(C(=O)N(C)C)cc2c1C[C@H]1CN(C(=O)c3ccccc3)[C@@](Cc3ccc(F)cc3)(C(=O)OC)[C@@H]21`, the composite z-score in [1] was 0.205; in test [2] it was 1.15; in [3] it was 0.843; in test [5] it was 0.61; in [6] it was 0.397; in test [7] it was -0.0331. The composite z-score in test [8] was 0.126; in [9], -0.567; in test [10], 0.692. In [4], the z-score was -1.12 (inactive).
For the compound `CN(C)CCCC[C@@H]1NC(=O)[C@@H]2C[C@H](C(=O)NCCCCCCN)[C@H](c3ccc(O)cc3)N2C1=O`, the composite z-score is 0.812 in [1]; 1.46 in [2]; 0.848 in test [3]; 0.987 in [5]; 1 in test [6]; 0.734 in test [7]. For the same compound, the results for the composite z-score in [8], in test [9] and in test [10] were 0.849, 1.05 and 1.41, respectively. The z-score in [4] was -0.0228 (inactive).
As for `COc1ccccc1CN1C(=O)c2ccccc2[C@](Cc2ccccc2I)(C(=O)NC2CC2)[C@@H]1c1ccc(CO)cc1`, the composite z-score is 1.58 in test [1]; -0.617 in test [2]; 0.042 in test [3]; 1.23 in [5]; 1.33 in test [6]; 0.385 in test [7]. Moreover, the composite z-score in [8] amounted to 1.29; in test [9], 0.974; in test [10], 0.154. In [4], the z-score is 0.0417 (inactive).
With `COCCOC(=O)N1C(=O)[C@@]2(c3cc(C#Cc4ccc(OC)cc4)ccc31)[C@H](c1ccc(O)cc1)N1[C@H](c3ccccc3)[C@H](c3ccccc3)OC(=O)[C@H]1[C@@H]2C(=O)N1CCN(c2ncccn2)CC1`, the composite z-score in test [1] was 0.408; in [2], -0.544; in [3], 0.245; in [5], 0.735; in test [6] it was -0.0597; in test [7], 0.375. The composite z-score in [8] came to 0.85; in [9], 0.355; in test [10], 0.349. The z-score in test [4] was 0.477 (inactive).
Take `CO[C@H]1O[C@H](CO)[C@@H](OC(=O)Nc2ccccc2-c2ccccc2)[C@H](OC(=O)Nc2ccccc2-c2ccccc2)[C@H]1OC(=O)Nc1ccccc1-c1ccccc1`: the composite z-score in [1] is 1.54; in [2] it was 0.677; in test [3] it was 0.607; in [5] it was 1.4; in test [6], 1.35; in [7], 0.197. Besides, the composite z-score in test [8] was 1.36; in [9], 0.289; in test [10] it was 0.628. For the same compound, in test [4], the z-score is -0.316 (inactive).
Regarding `O=C1OCCC/C=C\[C@H]2OC34C=CCN(CCN5CCOCC5)C(=O)[C@H]3N(CCO)C(=O)[C@@H]4C12` (stereo not given in full), the composite z-score was 1.66 in test [1]; -0.214 in [2]; 0.0583 in test [3]; -0.506 in [5]; -0.707 in test [6]; -0.676 in test [7]. Moreover, the composite z-score in [8] was -1.14; in test [9], -0.507; in test [10] it was -0.68. In addition, the z-score in [4] is -1.15 (inactive).
For the compound `COCCOC(=O)N1C(=O)[C@@]2(c3cc(C#CC4=CCCCC4)ccc31)[C@H](c1ccc(OCCO)cc1)N1[C@H](c3ccccc3)[C@H](c3ccccc3)OC(=O)[C@H]1[C@@H]2C(=O)Nc1nc2ccccc2s1`, the composite z-score stood at 0.581 in test [1]; 0.0643 in test [2]; 0.153 in [3]; 1.08 in [5]; 1.29 in test [6]; 0.287 in test [7]. In addition, the composite z-score was 1.12 in test [8], 0.521 in [9] and 0.462 in test [10]. Moreover, the z-score in test [4] was -0.831 (inactive).
For the compound `O=P(NCC1(CC2(c3ccccc3)CO2)CC1)(c1ccccc1)c1ccccc1` (stereo not given), the composite z-score in [1] is 1.57; in test [2] it was 0.29; in test [3], 1.02; in test [5], -0.686; in [6], -1.49; in [7], -1.28. The figures for the composite z-score in test [8], in test [9] and in [10] were -1.37, -0.915 and 0.758, respectively. Besides, the z-score in [4] was -1.45 (inactive).
Consider `CCCC[C@@H]1C[C@H]1[C@@H](NC(=O)c1ccco1)c1ccccc1`, for which the composite z-score in [1] is -1.69; in test [2] it was -0.145; in test [3], 1.01; in test [5], -1.01; in test [6], -1.31; in [7], -2.01. Besides, the composite z-score is -1.63 in test [8], -2.05 in [9] and 0.735 in test [10]. Also, the z-score in [4] was 0.00344 (inactive).
Consider `[N-]=[N+]=NCc1ccccc1[C@@H]1OC(c2ccc(OCCCO)cc2)=N[C@]1(Cc1ccccc1N=[N+]=[N-])C(N)=O`, for which the composite z-score is 1.48 in test [1]; 0.367 in test [2]; 1.16 in test [3]; 1.38 in [5]; 1.27 in [6]; -0.0099 in test [7]. Further, the composite z-score in test [8] was determined as 0.995; in test [9], 0.259; in test [10] it was 1.06. In addition, the z-score in test [4] was 0.352 (inactive).
`CN(C)CCCN1C(=O)[C@@]2(c3ccc([N+](=O)[O-])cc3)CC(=O)N(C3CCCCC3)[C@@H]2c2ccc(CO)cc21`: the composite z-score in [1] is -0.34; in test [2], -0.0972; in [3], 0.196; in test [5] it was 0.835; in test [6] it was -0.808; in test [7] it was 0.108. Further, the results for the composite z-score in [8], in test [9] and in [10] were -0.0207, -0.162 and 0.731, respectively. For the same compound, the z-score in test [4] was -0.447 (inactive).
